Measured values as given in PubChem BioAssay AID1159580 (chemical genetic matrix, 2015).
Where “and” joins values, the source holds several entries; their conditions need not be identical. Identical values can stand only once. The campaign covered roughly 5,500 compounds. About 2,000 (36%) were called active. About 18% were inconclusive and are not listed. Cut-off read from the data, not from the text of the source: active = normalized growth mostly below about 0.91 (no sharp cut-off); inconclusive = no clear call, values can overlap the other calls; inactive = mostly above about 0.92. Some of the results follow.

Assay: chemical genetic growth profiling, strain panel (AID 1159580);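 note: tested at 20 µM; growth read once vehicle control cultures reached saturation at 30 °C; 1 = growth at the plate median or of vehicle wells; lower values mean less growth of the strain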
Conditions: S. cerevisiae deletion strains, growth OD

Measured: normalized growth

CO[C@@]12[C@@H]3NC3CN1C1=C(C(=O)C(N)=C(C)C1=O)[C@@H]2COC(N)=O (some centres not stated)
active: locus YCL061C, strain MRC1, stronger effect = lower value 0.919
inactive: locus YAL013W, strain DEP1, stronger effect = lower value 0.997 | locus YAL021C, strain ccr4, stronger effect = lower value 0.98 | locus YAL026C, strain drs2, stronger effect = lower value 0.969 | locus YAL030W, strain snc1, stronger effect = lower value 0.989 | locus YBL061C, strain skt5, stronger effect = lower value 0.964 | locus YBR009C, strain hhf1, stronger effect = lower value 1 | locus YBR021W, strain FUR4, stronger effect = lower value 0.995 | locus YBR023C, strain chs3, stronger effect = lower value 0.962 | locus YBR171W, strain sec66, stronger effect = lower value 0.958 | locus YBR229C, strain ROT2, stronger effect = lower value 1 | locus YBR231C, strain swc5, stronger effect = lower value 0.954 | locus YBR279W, strain paf1, stronger effect = lower value 0.978 | locus YCL011C, strain gbp2, stronger effect = lower value 0.95 | locus YCL016C, strain dcc1, stronger effect = lower value 1.01 | locus YCL029C, strain bik1, stronger effect = lower value 0.971 | locus YCL069W, strain vba3, stronger effect = lower value 0.984 | locus YCR088W, strain abp1, stronger effect = lower value 0.971 | locus YDL005C, strain med2, stronger effect = lower value 0.972 | locus YDL035C, strain GPR1, stronger effect = lower value 1 | locus YDL040C, strain nat1, stronger effect = lower value 0.973 | locus YDL074C, strain BRE1, stronger effect = lower value 1.04 | locus YDL101C, strain DUN1, stronger effect = lower value 1.01 | locus YDL134C, strain PPH21, stronger effect = lower value 1.01 | locus YDL185W, strain tfp1, stronger effect = lower value 0.972 | locus YDL192W, strain arf1, stronger effect = lower value 0.974 | locus YDR001C, strain nth1, stronger effect = lower value 0.954 | locus YDR069C, strain doa4, stronger effect = lower value 0.926 | locus YDR101C, strain arx1, stronger effect = lower value 1 | locus YDR137W, strain rgp1, stronger effect = lower value 0.955 | locus YDR150W, strain NUM1, stronger effect = lower value 0.987 | locus YDR159W, strain sac3, stronger effect = lower value 0.998 | locus YDR162C, strain NBP2, stronger effect = lower value 1.05 | locus YDR195W, strain ref2 0.879 | locus YDR297W, strain sur2, stronger effect = lower value 0.966 | locus YDR318W, strain mcm21, stronger effect = lower value 0.977 | locus YDR334W, strain swr1, stronger effect = lower value 0.934 | locus YDR335W, strain msn5, stronger effect = lower value 0.963 | locus YDR388W, stronger effect = lower value 0.982 | locus YDR392W, strain spt3, stronger effect = lower value 1.06 | locus YDR502C, strain sam2, stronger effect = lower value 1.01 | locus YEL003W, strain gim4, stronger effect = lower value 0.973 | locus YEL037C, strain rad23, stronger effect = lower value 0.975 | locus YEL061C, strain CIN8 (second series), stronger effect = lower value 0.95 | locus YEL061C, strain CIN8, stronger effect = lower value 0.998 | locus YER015W, strain faa2, stronger effect = lower value 1 | locus YER016W, strain bim1, stronger effect = lower value 1.01 | locus YER110C, stronger effect = lower value 0.968 | locus YER111C, strain swi4, stronger effect = lower value 0.981 | locus YER155C, strain BEM2 (second series), stronger effect = lower value 0.962 | locus YER155C, strain BEM2, stronger effect = lower value 0.993 | locus YER167W, strain BCK2, stronger effect = lower value 0.994 | locus YFR010W, strain ubp6, stronger effect = lower value 0.927 | locus YGL078C, strain dbp3, stronger effect = lower value 0.996 | locus YGL086W, strain mad1, stronger effect = lower value 0.963 | locus YGL167C, strain pmr1, stronger effect = lower value 0.94 | locus YGL173C, strain kem1, stronger effect = lower value 0.981 | locus YGL227W, strain vid30, stronger effect = lower value 0.974 | locus YGL240W, strain doc1, stronger effect = lower value 0.966 | locus YGL248W, strain PDE1, stronger effect = lower value 1 | locus YGL253W, strain hxk2, stronger effect = lower value 0.988 | locus YGR078C, strain PAC10, stronger effect = lower value 1.04 | locus YGR135W, strain pre9, stronger effect = lower value 1.02 | locus YGR229C, strain SMI1, stronger effect = lower value 1.02 | locus YGR252W, strain gcn5, stronger effect = lower value 0.943 | locus YHR013C, strain ard1, stronger effect = lower value 0.985 | locus YHR027C, strain rpn1, stronger effect = lower value 0.978 | locus YHR030C, strain SLT2, stronger effect = lower value 0.993 and 0.988 | locus YHR079C, strain IRE1 (second series), stronger effect = lower value 0.994 | locus YHR079C, strain IRE1, stronger effect = lower value 0.957 | locus YHR094C, strain hxt1, stronger effect = lower value 0.975 | locus YHR129C, strain ARP1, stronger effect = lower value 1 | locus YHR142W, strain chs7, stronger effect = lower value 0.987 | locus YHR200W, strain rpn10, stronger effect = lower value 0.971 | locus YIL066C, strain RNR3, stronger effect = lower value 0.998 | locus YIL073C, strain SPO22, stronger effect = lower value 0.914 | locus YIL125W, strain kgd1, stronger effect = lower value 0.996 | locus YIR030C, strain dcg1, stronger effect = lower value 0.991 | locus YJL092W, strain hpr5, stronger effect = lower value 0.936 | locus YJL095W, strain BCK1 (second series), stronger effect = lower value 0.967 | locus YJL095W, strain BCK1, stronger effect = lower value 1.04 and 0.999 | locus YJL115W, strain asf1, stronger effect = lower value 0.968 | locus YJL129C, strain trk1, stronger effect = lower value 0.96 | locus YJL134W, strain LCB3, stronger effect = lower value 1 | locus YJL154C, strain vps35, stronger effect = lower value 0.958 | locus YJL164C, strain tpk1, stronger effect = lower value 1.01 | locus YJL166W, strain qcr8, stronger effect = lower value 0.932 | locus YJL168C, strain set2, stronger effect = lower value 0.983 | locus YJL187C, strain SWE1 (second series), stronger effect = lower value 1.01 | locus YJL187C, strain SWE1, stronger effect = lower value 0.98 | locus YJR043C, strain POL32, stronger effect = lower value 0.98 | locus YJR066W, strain TOR1, stronger effect = lower value 0.941
